Among the data in PubChem BioAssay AID504652 (National Center for Advancing Translational Sciences (NCATS), 2011) are activity change, negative = inhibition values, retold here.

Screen size: about 360,000 compounds; about 11,000 (3.1%) were called active. The list comes from a sample in which actives are over-represented; it also holds similar structures and randomly drawn compounds. Unmarked numbers belong to inactive results. No stated cut-off is given here; in the data, active means activity change below about -30%; inactive means the rest.
On the % scale 0 is the no-effect control and ±100 the full control effect.

For this experiment, the target named is D(1A) dopamine receptor (Homo sapiens) (UniProt P21728). The experiment in a line: Antagonist of Human D 1 Dopamine Receptor: qHTS. Particulars: HEK293 TREx D1 cells, calcium flux, dopamine EC80; at 10 µM; hits give low values. The text has this: Dopamine receptors (DARs) are involved in the etiology and/or therapy of a number of neuropsychiatric and endocrine disorders. For instance, all receptor-based antiparkinsonian drugs work via stimulating the […] DAR subtype whereas all FDA-approved antipsychotic agents are antagonists of this receptor. […] There are three different types of allosteric modulators that we are seeking, two of which will stimulate or augment receptor signaling, allosteric agonists and potentiators, while the third, allosteric antagonists, will attenuate receptor signaling. The present primary screening assay measures compound antagonism after an EC80 addition of dopamine by tracking calcium flux in a […], inducible Hek293 Trex D1 cell line. NIH Chemical Genomics Center [NCGC] NIH Molecular Libraries Probe Centers Network [MLPCN] MLPCN Grant: NS064831-01 Assay Submitter (PI): David Sibley
Sequence of D(1A) dopamine receptor (Homo sapiens) (P21728 whole entry, looked up): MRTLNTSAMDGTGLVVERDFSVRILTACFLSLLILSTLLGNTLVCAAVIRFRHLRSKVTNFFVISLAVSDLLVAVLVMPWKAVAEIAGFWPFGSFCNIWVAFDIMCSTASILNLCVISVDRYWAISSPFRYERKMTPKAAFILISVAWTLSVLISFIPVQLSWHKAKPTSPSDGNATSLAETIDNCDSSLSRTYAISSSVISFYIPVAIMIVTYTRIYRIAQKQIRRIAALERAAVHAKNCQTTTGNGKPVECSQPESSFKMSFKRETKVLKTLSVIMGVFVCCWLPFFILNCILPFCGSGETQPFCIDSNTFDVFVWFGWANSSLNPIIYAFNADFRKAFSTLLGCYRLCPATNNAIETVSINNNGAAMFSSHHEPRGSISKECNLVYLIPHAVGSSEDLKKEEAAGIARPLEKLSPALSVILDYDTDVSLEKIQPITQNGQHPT
Freshly passaged cells are plated in 1536 well black, clear bottom plates at a density of 4000 cells/well in 3 ul of complete media containing 1x tetracycline inducer. After an overnight incubation at 30 C in 5% CO2, cells are loaded with 2 ul of the no wash Calcium Assay Kit (ABD Bioquest) and incubated at room temperature for 30 to 90 minutes. Agonist read: A 10 cycle (1 second/cycle) baseline measurement is taken and then the FDSS online 1536 pintool delivers 23 nl of compound library (as well as dopamine controls) to the plate. The plate is measured for kinetically at 1 cycle/sec for 180 seconds. Following the 180 second read, 1 ul of an EC80 (negative modulation assay) is delivered by an onboard pipette head. Measurements are taken kinetically for an additional 180 seconds.
In the case of `O=[N+]([O-])c1ccccc1NCc1ccc(Cl)cc1`, the activity change, negative = inhibition was -2.99%.

For the compound `S=C(NCCc1ccccc1)NCc1ccccc1Cl`, the activity change, negative = inhibition is -29.8%.

In the case of `Cc1cc(C)c(NC(=O)Cn2c(SCC(=O)NCc3ccccc3)nc3ccccc32)c(C)c1`, the activity change, negative = inhibition is 2.9%.

As to `CCN(CC)CCn1c(N)c(S(=O)(=O)c2ccccc2)c2nc3ccccc3nc21`, the activity change, negative = inhibition is -52.8% (active).

As for `CCC(CC)c1nn2cc(-c3ccccc3)nc2s1`, the activity change, negative = inhibition is 14.7%.

Turning to `O=S(=O)(c1ccc(Br)cc1)c1nnn2c1nc(NC1CCCCCC1)c1sccc12`, the activity change, negative = inhibition is 4.84%.

In the case of `Cc1nc(N2CCOCC2)sc1C(=O)NN`, the activity change, negative = inhibition is 7.42%.

Take `O=C(COc1ccc(Cl)cc1[N+](=O)[O-])N1CCCCC1`: the activity change, negative = inhibition was 15.9%.

Turning to `O=C(NCc1ccco1)c1ccc([N+](=O)[O-])cc1Cl`, the activity change, negative = inhibition was -6.24%.

Regarding `CC(C)C(=O)Nc1cccc(C(=O)Nc2ccc3c(c2)OCO3)c1`, the activity change, negative = inhibition was -43.1% (active).

Turning to `Cc1ccc(-c2nnc(Nc3cccc(Br)c3)c3ccccc23)cc1S(=O)(=O)NCC1CCCO1` (stereo unspecified), the activity change, negative = inhibition was -11.8%.

As for `CCOc1cccc(OCCCOc2cccc3cccnc23)c1`, the activity change, negative = inhibition was 7.73%.

On to `COCCNC(=O)c1onc(CSc2cccc(C)c2)c1C(=O)O`, for which the activity change, negative = inhibition is 2.03%.

Regarding `COc1ccccc1C(=O)Nc1ccc(C)c(S(=O)(=O)N2CCCCC2)c1`, the activity change, negative = inhibition is -2.3%.

In the case of `CCCN(CCC)CCNC(=O)c1ccc2c(c1)NC(=O)C(CS(=O)(=O)Cc1cccc(Br)c1)N2` (stereo unspecified), the activity change, negative = inhibition was -3.96%.

On to `C1=C(CCNc2ncnc3c2cnn3-c2ccccc2)CCCC1`, for which the activity change, negative = inhibition was -10.6%.

With `COc1ccc(-c2cnc(SCCNC(=O)c3ccc4c(c3)OCO4)[nH]2)cc1`, the activity change, negative = inhibition was 1.65%.

Take `Cc1ccccc1NC(=S)N(CCCN1CCOCC1)Cc1cccs1`: the activity change, negative = inhibition was -5.87%.

With `CNc1ccc(-c2nc(-c3ccco3)no2)cc1[N+](=O)[O-]`, the activity change, negative = inhibition is -31.8% (active).

For `Cc1ccc(NC(=O)CCCNC(=O)c2ccc(Cl)cc2)cc1S(=O)(=O)N1CCOCC1`, the activity change, negative = inhibition was -36.7% (active).

With `Cc1cc(C)cc(NS(=O)(=O)c2ccc3[nH]cc(C(=O)N4CCCCC4)c(=O)c3c2)c1`, the activity change, negative = inhibition is -3.92%.

Consider `CN(C)CC/C=C1\c2ccccc2CSc2ccccc21`, for which the activity change, negative = inhibition is -62.1% (active).

Consider `O=C(NCCc1ccc(Cl)cc1Cl)c1cc([N+](=O)[O-])c[nH]c1=O`, for which the activity change, negative = inhibition was -1.06%.

Regarding `COc1cccc(-n2c(=O)c3c(C)c(C(=O)N(C)C)sc3n(Cc3cccc(C)c3)c2=O)c1`, the activity change, negative = inhibition is 4.64%.

As to `COc1ccc(/C=C/c2noc(-c3ccccc3O)n2)cc1OC`, the activity change, negative = inhibition is 4.82%.

On to `CCOc1ccccc1OCCCNCc1ccccc1`, for which the activity change, negative = inhibition was -23.9%.

Take `O=C(NCCc1ccccc1)c1ccc2c(c1)N(Cc1ccccc1)C(=O)c1ccccc1S2(=O)=O`: the activity change, negative = inhibition was -40.3% (active).

As to `Cc1cc(F)ccc1NC(=S)NCCc1ccccc1`, the activity change, negative = inhibition was -15.6%.

For `COC(=O)CN1C(=O)CSc2ccc(S(=O)(=O)Nc3cc(C)ccc3C)cc21`, the activity change, negative = inhibition was 7.51%.

In the case of `COc1ccc(Cn2ccn(CC(=O)Nc3cc(C)ccc3C)c(=O)c2=O)cc1`, the activity change, negative = inhibition is 10.1%.

On to `CCc1ccccc1OCCSc1nc(-c2cccs2)nc2cc(=O)[nH]n12`, for which the activity change, negative = inhibition was -43.9% (active).

Consider `COc1ccc(CNC(=O)COC(=O)c2ccc(C)c(S(=O)(=O)N3CCOCC3)c2)cc1OC`, for which the activity change, negative = inhibition was 13.1%.

Take `O=C(NCc1ccccc1)C1CCN(S(=O)(=O)c2ccc3[nH]c(=O)ccc3c2)CC1`: the activity change, negative = inhibition was 16.6%.

For `Cc1c(Cl)cccc1NC(=O)N1CCN(C(=O)c2nsc3ccccc23)CC1`, the activity change, negative = inhibition was -9.22%.

For `CN(c1cccc(NC(=O)c2ccc(CN3CCc4ccccc4C3)cc2)c1)S(C)(=O)=O`, the activity change, negative = inhibition was -37.7% (active).

In the case of `COc1cccc(NS(=O)(=O)c2ccc(-c3coc(C)n3)cc2)c1`, the activity change, negative = inhibition was -22%.

As for `COc1cccc(N2C(=O)CN(Cc3ccccc3)C2=S)c1`, the activity change, negative = inhibition is 1.81%.

As to `CCOC(=O)c1ccc(NNC(C)=O)c([N+](=O)[O-])c1`, the activity change, negative = inhibition was -8.63%.

For the compound `CN(C(=O)CSc1nc2ccc(NC(=O)COc3ccccc3)cc2s1)c1ccccc1`, the activity change, negative = inhibition was -11.3%.

`CCOc1ccc(C2CC(=O)c3c([nH]c(C(=O)OCc4ccccc4)c3C)C2)cc1` (stereo unspecified): the activity change, negative = inhibition was -22.3%.

With `Cc1ccsc1CN(C(=O)c1oc2ccc(Br)cc2c1C)C1CCS(=O)(=O)C1` (stereo unspecified), the activity change, negative = inhibition is -12.9%.

`Cc1ccc(OCC(=O)OC(C)CN(C)Cc2ccccc2)cc1` (stereo unspecified): the activity change, negative = inhibition was -3.69%.

Regarding `COc1cccc2c1cc1c(=O)n(CC(=O)N3CCN(c4ccccc4)CC3)nc(C)n12`, the activity change, negative = inhibition is -3.55%.

Consider `Cc1ccc(Cl)cc1NC(=O)Cc1ccc(-n2c(C)nc3cccnc32)cc1`, for which the activity change, negative = inhibition was 13%.

`O=C(CN1C(=O)COc2ccccc21)NCCN1CCc2ccccc2C1`: the activity change, negative = inhibition is -39.4% (active).

Take `CCOC(=O)C1CCCN(S(=O)(=O)c2cc(-c3cc(C)no3)ccc2OC)C1` (stereo unspecified): the activity change, negative = inhibition was -12.1%.

On to `Cc1nn(-c2nc(-c3ccccc3)cc(C(F)(F)F)n2)c(C)c1Cl`, for which the activity change, negative = inhibition is 5.82%.

Consider `CCOc1cc(NC(=S)NCCCN(C)C)c(OCC)cc1NC(=O)C1CC1`, for which the activity change, negative = inhibition was -3.38%.

Take `O=[N+]([O-])c1cccc(S(=O)(=O)NCc2ccccn2)c1`: the activity change, negative = inhibition was 8.53%.

Take `COc1cccc(N=C2SC(C(=O)Nc3cccc(Cl)c3)CC(=O)N2C)c1` (stereo unspecified): the activity change, negative = inhibition was -65.2% (active).

For `O=S(=O)(NC1CCCCC1)c1ccc(F)c2ccccc12`, the activity change, negative = inhibition is -32.8% (active).

On to `COc1ccccc1N1CCN(CCCNC(=O)c2cnn(-c3ccccc3Cl)c2C2CCN(C(=O)OC(C)(C)C)CC2)CC1`, for which the activity change, negative = inhibition is -8.92%.

As for `Cn1c(=O)n(Cc2c(F)cccc2Cl)c(=O)c2c1nc1n2CCN1c1ccc(F)cc1`, the activity change, negative = inhibition is -4.11%.

Consider `CC(C)N(Cc1nnc(-c2ccc(Cl)cc2)o1)C(=O)C1=COCCO1`, for which the activity change, negative = inhibition is 2.43%.

Take `CCC(C(=O)Nc1cccc(-c2nc3cccnc3s2)c1C)c1ccccc1` (stereo unspecified): the activity change, negative = inhibition was -4.82%.

In the case of `CCOc1ccccc1NC(=O)CN1CCCN(Cc2cccc(Cl)c2)S1(=O)=O`, the activity change, negative = inhibition was 2.3%.
